Rhodamine autofl – compound autofluorescence in rhodamine spectral region; Rhodamine-region fluorescence, 547/598 nm, Tris buffer; stronger effect = higher value; max dye-equivalent concentration, M; actives 0.05% (n = 59,000); in the data active means max dye-equivalent concentration above about 11 nM; inconclusive means between about 1.1 nM and that limit
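Intensities are converted to rhodamine-equivalent concentration using a six-point rhodamine standard on each plate. Compounds sit 15 min at room temperature in 100 mM Tris buffer, pH 8.0; read uses the 547/598 nm excitation/emission pair.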
Resorufin fluor – compounds fluorescent in resorufin spectral region. actives 0.04% (n = 59,000). Compound fluorescence, resorufin region 547/598 nm, buffer; stronger effect = higher value. AID 588. max dye-equivalent concentration, M
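Intrinsic fluorescence profiled in the resorufin window (ex 547 nm, em 598 nm) after 15 min at room temperature in pH 8.0 Tris buffer (100 mM); responses normalized against a six-point resorufin standard series as dye-equivalent concentration.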
Fluorescein autfl – compound autofluorescence in fluorescein spectral region. Compound autofluorescence, 480/540 nm, fluorescein-equivalent; stronger effect = higher value. max fluorescein-equivalent concentration, M. actives 0.91% (n = 59,000). AID 593; in the data active means max fluorescein-equivalent concentration above about 10 nM; inconclusive means between about 1.1 nM and that limit
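Normalized response (dye-equivalent concentration) derives from comparing each well's 540 nm emission, under 480 nm excitation, with plate-resident fluorescein standards. Compounds were held in 100 mM Tris, pH 8.0, for 15 min at room temperature.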
Texas Red fluor – compound fluoresces in the Texas Red spectral region; max dye-equivalent concentration, M; Compound fluorescence, Texas Red channel, 547/618 nm; stronger effect = higher value; actives 0.06% (n = 59,000); in the data active means max dye-equivalent concentration above about 10 nM; inconclusive means between about 1.1 nM and that limit
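Pin-transferred compounds and Texas Red standards go into 100 mM Tris buffer, pH 8.0. After 15 min at room temperature, plates are imaged with 547/618 nm filters. Each value is a dye-equivalent concentration derived from the per-plate dye curve.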
A488 fluor – compound fluoresces in the A488 spectral region; max dye equivalency, M; compound autofluorescence, A488 spectral region, dye equivalency; Compound Type: qHTS ECL - MLSMR; actives 0.1% (n = 59,000)
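Read-out: relative fluorescence at 480/540 nm, expressed as Alexa 488 dye-equivalent concentration from a six-point A488 standard included per plate. Conditions: 100 mM Tris, pH 8.0; 15 min incubation, room temperature.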
A647 fluor – compound autofluorescence in A647 spectral region; 59,000 tested, under 10 active; AID 592; max dye-equivalent concentration, M; Compound fluorescence, A647 channel (570/671 nm), Tris buffer
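Each compound's intrinsic fluorescence at 570 nm excitation and 671 nm emission is measured across its concentration series in 100 mM Tris, pH 8.0, after 15 min at room temperature, and reported relative to an A647 curve.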
Numbers stand for hits; 0 = inactive; ? = inconclusive; ! = repeats disagree. The list is not random: actives were taken first. Their share in the collection is about 0.95%. Unless noted, how the calls were made is not given here.

SMILES	Rhodamine autofl	Resorufin fluor	Fluorescein autfl	Texas Red fluor	A488 fluor	A647 fluor
CCCC(=O)Nc1ccc(NC(=O)Cc2ccccc2)cn1	0	0	?	0	0	0
Cc1ccc(-c2c3c(=O)n(C)c(=O)n(C)c3c3nnc4ccccc4n23)cc1	0	0	1.11e-07M	0	?	0
CCn1cc(C(=O)NCc2ccco2)c(=O)c2cc(S(=O)(=O)N3CCCCCC3)ccc21	0	0	0	0	0	0
Cn1cccc1C(=O)N1CCC[C@@]2(CCN(c3ccccc3)C2)C1	0	0	1.1e-08M	0	0	0
COc1ccccc1NC(=O)c1sc2nc(-c3ccco3)ccc2c1N	0	0	0	0	0	0
CN(C)c1ccc(/C=N/n2ncc3ccccc32)cc1	0	0	0	0	0	0
Cc1cc(C)c(S(=O)(=O)N(CC(=O)O)C2CCCCC2)c(C)c1	0	0	2.56e-08M	0	0	0
Cc1nc(NCc2ccco2)c2c3c(sc2n1)CCC3	0	0	0	0	0	0
CCn1cc(C(=O)NCc2ccccn2)c(=O)c2cc(S(=O)(=O)N3CCCCC3)ccc21	?	?	1.72e-08M	?	0	0
CCNc1c2c3c(cccc3n(C)c1=O)C(=O)c1ccccc1-2	1.25e-08M	?	2.49e-06M	?	1.36e-07M	0
C[C@H]1[C@H](C)CC[C@@]2(C(=O)O)CC[C@]3(C)C(=CC[C@@H]4[C@@]5(C)CC[C@H](O)C(C)(C)[C@@H]5CC[C@@]43C)[C@@H]12	0	0	0	0	0	0
N#CC(C(=O)OC1CCCCC1)c1nc2ccccc2nc1N1CCCCC1 (configuration not stated)	0	0	1.26e-08M	0	0	0
CN1[C@@H]2CC[C@H]1CC(OC(=O)[C@@H](CO)c1ccccc1)C2 (some centres not stated)	0	0	3.01e-08M!	?	0	0
C=CCn1c(=S)[nH]c2ccc(Br)cc2c1=O	0	0	1.95e-08M	0	0	0
O=C(CC1NC(=O)NC1=O)Nc1cccc2ccccc12 (configuration not stated)	0	0	4.28e-08M	0	?	0
C(/C=C\c1ccccc1)=Nc1ccc2c(c1)Cc1ccccc1-2	0	0	0	0	0	0
NC(=O)c1cc2ccc(O)cc2oc1=NCc1ccccc1	0	0	2.69e-07M	0	1.48e-08M	0
CCOC(=O)N1CCN(c2cc(NCCC(=O)O)c3c4c(onc24)-c2ccccc2C3=O)CC1	?	0	7.99e-08M	?	?	0
CCN1CCc2c(sc3c2c(NCc2ccco2)nc2nnnn23)C1	0	0	1.28e-08M	0	0	0
CCN(CC)c1ccc2cc(C(=O)Nc3ccccn3)c(=O)oc2c1	0	0	5.44e-07M	0	2.6e-08M	0
CC(=O)C1=C(C)N=c2s/c(=C/c3ccc4c(c3)OCO4)c(=O)n2C1c1ccc(N(C)C)cc1 (configuration not stated)	0	0	0	0	0	0
Nc1nc(N)c(CCCCc2ccccc2)c(N)n1	0	0	?	0	0	0
CCNc1ncc2nc(CCc3ccccc3)c(=O)n(CCOC)c2n1	0	0	0	0	0	0
CCc1cc2c(=O)c(-c3nc4ccccc4[nH]3)coc2cc1OC(=O)N1CCOCC1	0	0	1.08e-08M	0	0	0
COc1ccc(C(=O)N2CCC3(CCCN(c4cccc(-c5ccccc5)c4)C3)CC2)cc1	0	0	1.38e-08M	0	0	0
SMILES	Rhodamine autofl	Resorufin fluor	Fluorescein autfl	Texas Red fluor	A488 fluor	A647 fluor
CCOc1ccccc1-n1c(SCC(N)=O)nnc1-c1cccnc1	0	0	0	0	0	0
CN1CCC2(CC1)C1CN(C)CC=C1C(C#N)=C(N)C2(C#N)C#N (configuration not stated)	0	0	6e-08M	0	?	0
O=C(O)CN(CCN(CC(=O)O)CC(=O)O)CC(=O)O.[Mn]	0	0	0	?	0	0
COc1ccc(C2C(C(C)=O)=C(C)N=c3s/c(=C/c4ccc5c(c4)OCO5)c(=O)n32)cc1 (configuration not stated)	0	0	1.21e-08M	0	0	0
C=CCn1c(=O)/c(=C/c2ccc(Cl)cc2)s/c1=C(/C#N)c1nnc2n1CCCCC2	0	0	0	0	0	0
Cc1c(N=C2Nc3cccc4cccc2c34)c(=O)n(-c2ccccc2)n1C	0	0	1.54e-07M	0	?	0
CN1CCc2c(sc3c2C(=O)NC(c2cccs2)N3)C1 (configuration not stated)	0	0	1.81e-08M	?	0	0
CC1CCc2cccc3c2N1c1cc(C#N)c(C#N)cc1O3 (configuration not stated)	0	0	6.28e-08M	?	?	0
C=C1C[C@@]23C[C@]1(O)CC[C@@H]2[C@]12C=C[C@@H](O)[C@@](C)(C(=O)O1)[C@@H]2[C@@H]3C(=O)O	0	0	0	0	0	0
CN1CCc2c(sc(/N=C/c3cccs3)c2C(N)=O)C1	0	0	1.08e-08M	?	0	0
CC1CCCN(c2nc3ccccc3nc2C(C#N)C(=O)OC2CCCCC2)C1 (configuration not stated)	0	0	1.42e-08M	?	0	0
COc1ccc(N(C)S(=O)(=O)c2ccc3c(c2)CCC(=O)N3)cc1	0	0	0	0	0	0
CC1=C(C#N)C(c2ccoc2)C(C(=O)OCc2ccccc2)=C(N)S1 (configuration not stated)	0	0	0	0	0	0
C=C[C@@](C)(O)CC[C@H]1[C@]2(C)CCCC(C)(C)[C@H]2CC[C@]1(C)O	0	0	?	0	0	0
CCCOc1ccc(/C=c2\sc3nc(-c4ccco4)nn3c2=O)cc1OCC	0	0	3.2e-08M	0	?	0
COc1cccc(=O)c2c(C)oc(C)c12	0	0	7.14e-08M	0	?	0
O=c1cc(-c2ccc(O)c(O)c2)oc2cc(O[C@@H]3O[C@@H](CO)[C@@H](O)[C@@H](O)[C@H]3O)cc(O)c12	0	0	?	0	0	0
CCOC(=O)c1ccc2[nH]cc(C(C)=O)c(=O)c2c1	0	0	2.16e-08M	0	0	0
CC1(C)S[C@@H]2[C@H](NC(=O)C3(N)CCCCC3)C(=O)N2[C@@H]1C(=O)O	0	0	0	?	0	0
CC1=CC(=C(C#N)c2nc3ccccc3s2)C=C(C)N1Cc1ccco1	0	0	1.94e-07M	0	?	0
c1ccc2[nH]c(CN3CCCCCC3)nc2c1	0	0	?	0	0	0
COc1ccc2c(OC)c3ccoc3nc2c1OC	0	0	1.05e-08M!	?	0	0
N#CC1=C(N)SC(N)=C(C#N)C1c1ccoc1	0	0	1.75e-08M	0	0	0
C[C@@H](COc1ccc(/C=C\c2ccccc2)cc1)[N+](C)(C)C	0	0	?	0	0	0

Screening data deposited in PubChem by National Center for Advancing Translational Sciences (NCATS).
